Data from PubChem BioAssay AID1159580 (chemical genetic matrix, 2015).
“And” between values parts separate entries of the source, which are not always exact repeats. Identical values can stand only once. Screen size: about 5,500 compounds; about 2,000 (36%) were called active. Not shown: some 18% with an inconclusive outcome. Rule as the data show it: active = normalized growth mostly below about 0.91 (no sharp cut-off); inconclusive = no clear call, values can overlap the other calls; inactive = mostly above about 0.92. The list shows a part of the results.

Assay: chemical genetic growth profiling, strain panel (AID 1159580);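 also: tested at 20 µM; growth read once vehicle control cultures reached saturation at 30 °C; 1 = growth at the plate median or of vehicle wells; lower values mean less growth of the strain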
Details: S. cerevisiae deletion strains, growth OD

Measured: normalized growth

CC(=O)C1CC[C@H]2C3CC[C@H]4C[C@H](O)CC[C@]4(C)C3CC[C@]12C (some centres undefined)
active: locus YAL026C, strain drs2, hits give low values 0.849 | locus YDR137W, strain rgp1, hits give low values 0.763 | locus YLR262C, strain YPT6 (second series), hits give low values 0.778
inactive: locus YAL013W, strain DEP1, hits give low values 1 | locus YAL021C, strain ccr4, hits give low values 0.936 | locus YAL030W, strain snc1, hits give low values 0.999 | locus YBL061C, strain skt5, hits give low values 1.02 | locus YBR009C, strain hhf1, hits give low values 1.02 | locus YBR021W, strain FUR4, hits give low values 0.977 | locus YBR023C, strain chs3, hits give low values 0.998 | locus YBR171W, strain sec66, hits give low values 0.998 | locus YBR229C, strain ROT2, hits give low values 0.995 | locus YBR231C, strain swc5, hits give low values 1.01 | locus YBR279W, strain paf1, hits give low values 0.987 | locus YCL011C, strain gbp2, hits give low values 0.995 | locus YCL016C, strain dcc1, hits give low values 0.964 | locus YCL029C, strain bik1, hits give low values 0.998 | locus YCL069W, strain vba3, hits give low values 1 | locus YCR088W, strain abp1, hits give low values 1 | locus YDL005C, strain med2, hits give low values 0.997 | locus YDL035C, strain GPR1, hits give low values 0.999 | locus YDL040C, strain nat1, hits give low values 1.01 | locus YDL074C, strain BRE1, hits give low values 1.01 | locus YDL101C, strain DUN1, hits give low values 0.982 | locus YDL134C, strain PPH21, hits give low values 0.975 | locus YDL185W, strain tfp1, hits give low values 0.989 | locus YDL192W, strain arf1, hits give low values 1 | locus YDR001C, strain nth1, hits give low values 1.01 | locus YDR069C, strain doa4, hits give low values 1 | locus YDR101C, strain arx1, hits give low values 1.01 | locus YDR159W, strain sac3, hits give low values 1.03 | locus YDR162C, strain NBP2, hits give low values 0.993 | locus YDR195W, strain ref2 1.02 | locus YDR297W, strain sur2, hits give low values 1.02 | locus YDR318W, strain mcm21, hits give low values 0.995 | locus YDR334W, strain swr1, hits give low values 1.01 | locus YDR335W, strain msn5, hits give low values 0.984 | locus YDR388W, hits give low values 0.994 | locus YDR392W, strain spt3, hits give low values 0.837 | locus YDR502C, strain sam2, hits give low values 0.971 | locus YEL003W, strain gim4, hits give low values 1 | locus YEL037C, strain rad23, hits give low values 0.994 | locus YEL061C, strain CIN8 (second series), hits give low values 1 | locus YEL061C, strain CIN8, hits give low values 1.01 | locus YER015W, strain faa2, hits give low values 1 | locus YER016W, strain bim1, hits give low values 0.998 | locus YER110C, hits give low values 0.981 | locus YER111C, strain swi4, hits give low values 0.994 | locus YER155C, strain BEM2 (second series), hits give low values 1.02 | locus YER155C, strain BEM2, hits give low values 0.992 | locus YER167W, strain BCK2, hits give low values 0.993 | locus YFR010W, strain ubp6, hits give low values 0.999 | locus YGL078C, strain dbp3, hits give low values 0.963 | locus YGL086W, strain mad1, hits give low values 0.971 | locus YGL167C, strain pmr1, hits give low values 1.01 | locus YGL173C, strain kem1, hits give low values 0.99 | locus YGL227W, strain vid30, hits give low values 1.01 | locus YGL240W, strain doc1, hits give low values 1.01 | locus YGL248W, strain PDE1, hits give low values 0.987 | locus YGL253W, strain hxk2, hits give low values 0.983 | locus YGR078C, strain PAC10, hits give low values 0.969 | locus YGR135W, strain pre9, hits give low values 0.932 | locus YGR229C, strain SMI1, hits give low values 1.05 | locus YGR252W, strain gcn5, hits give low values 0.928 | locus YHR013C, strain ard1, hits give low values 0.996 | locus YHR027C, strain rpn1, hits give low values 0.999 | locus YHR030C, strain SLT2, hits give low values 0.992 and 0.994 | locus YHR079C, strain IRE1 (second series), hits give low values 1 | locus YHR079C, strain IRE1, hits give low values 1 | locus YHR094C, strain hxt1, hits give low values 0.992 | locus YHR129C, strain ARP1, hits give low values 1 | locus YHR142W, strain chs7, hits give low values 0.957 | locus YHR200W, strain rpn10, hits give low values 0.984 | locus YIL066C, strain RNR3, hits give low values 1.01 | locus YIL073C, strain SPO22, hits give low values 0.962 | locus YIL125W, strain kgd1, hits give low values 1 | locus YIR030C, strain dcg1, hits give low values 0.998 | locus YJL092W, strain hpr5, hits give low values 1 | locus YJL095W, strain BCK1 (second series), hits give low values 1.01 | locus YJL095W, strain BCK1, hits give low values 0.936 and 0.99 | locus YJL115W, strain asf1, hits give low values 1 | locus YJL129C, strain trk1, hits give low values 1.01 | locus YJL134W, strain LCB3, hits give low values 1 | locus YJL154C, strain vps35, hits give low values 1.01 | locus YJL164C, strain tpk1, hits give low values 0.999 | locus YJL166W, strain qcr8, hits give low values 1.01 | locus YJL168C, strain set2, hits give low values 1 | locus YJL187C, strain SWE1 (second series), hits give low values 0.962 | locus YJL187C, strain SWE1, hits give low values 1.01 | locus YJR043C, strain POL32, hits give low values 1.05 | locus YJR066W, strain TOR1, hits give low values 0.924 | locus YKL009W, strain mrt4, hits give low values 0.978 | locus YKL068W, hits give low values 0.993 | locus YKL085W, strain MDH1 (second series), hits give low values 1.01 | locus YKL085W, strain MDH1, hits give low values 1.01 | locus YKL160W, strain elf1, hits give low values 0.976 | locus YKL190W, strain CNB1, hits give low values 1.01 | locus YKR001C, strain vps1, hits give low values 1.02 | locus YKR026C, strain gcn3, hits give low values 1 | locus YKR091W, strain srl3, hits give low values 1.01 | locus YLL001W, strain dnm1, hits give low values 1 | locus YLL026W, hits give low values 1.02 | locus YLL041C, strain sdh2, hits give low values 0.997 | locus YLR027C, strain aat2, hits give low values 0.983 | locus YLR039C, strain RIC1, hits give low values 0.797 | locus YLR058C, strain SHM2, hits give low values 0.991 | locus YLR102C, strain apc9, hits give low values 1 | locus YLR113W, strain HOG1, hits give low values 1.01 | locus YLR221C, strain rsa3, hits give low values 1.03 | locus YLR258W, strain gsy2, hits give low values 0.964 | locus YLR268W, strain sec22, hits give low values 0.977 | locus YLR320W, strain mms22, hits give low values 0.98 | locus YLR330W, strain CHS5, hits give low values 1 | locus YLR342W, strain FKS1 (second series), hits give low values 0.997 | locus YLR342W, strain FKS1, hits give low values 1.01 | locus YLR357W, strain rsc2, hits give low values 0.994 | locus YLR370C, strain arc18, hits give low values 0.999 | locus YLR371W, strain rom2, hits give low values 1 | locus YLR384C, strain iki3, hits give low values 0.977 | locus YLR418C, strain cdc73, hits give low values 0.993 | locus YML016C, strain PPZ1, hits give low values 0.994 | locus YML032C, strain rad52, hits give low values 0.969 | locus YML120C, strain ndi1, hits give low values 1.02 | locus YML124C, strain tub3, hits give low values 0.996 | locus YMR058W, strain fet3, hits give low values 1.01 | locus YMR078C, strain ctf18, hits give low values 0.988 | locus YMR125W, strain sto1, hits give low values 0.998 | locus YMR129W, hits give low values 1 | locus YMR205C, strain PFK2, hits give low values 1 | locus YMR223W, strain ubp8, hits give low values 0.977 | locus YMR231W, strain pep5, hits give low values 1.01 | locus YMR307W, strain GAS1, hits give low values 1.11 | locus YNL067W, strain RPL9B, hits give low values 0.967 | locus YNL071W, strain lat1, hits give low values 0.995 | locus YNL128W, strain TEP1, hits give low values 0.993 | locus YNL153C, strain GIM3, hits give low values 0.985 | locus YNL183C, strain NPR1, hits give low values 0.959 | locus YNL209W, strain ssb2, hits give low values 0.987 | locus YNL233W, strain BNI4, hits give low values 0.992 | locus YNL248C, strain rpa49, hits give low values 0.939 | locus YNL250W, strain rad50, hits give low values 0.946 | locus YNL271C, strain bni1, hits give low values 0.986 | locus YNL298W, strain CLA4, hits give low values 0.993 | locus YNL307C, strain MCK1, hits give low values 1.01 | locus YNL322C, strain KRE1 (second series), hits give low values 1.01 | locus YNR049C, strain mso1, hits give low values 1.01 | locus YNR052C, strain pop2, hits give low values 0.943 | locus YOL012C, strain htz1 0.983 | locus YOL147C, strain pex11, hits give low values 0.994 | locus YOR001W, strain rrp6, hits give low values 0.994 | locus YOR061W, strain CKA2, hits give low values 1.01 | locus YOR069W, strain VPS5, hits give low values 0.988 | locus YOR070C, strain gyp1, hits give low values 0.991 | locus YOR080W, strain dia2, hits give low values 1.01 | locus YOR083W, strain WHI5, hits give low values 0.984 | locus YOR106W, strain vam3, hits give low values 0.995 | locus YOR136W, strain idh2, hits give low values 0.992 | locus YOR144C, strain elg1, hits give low values 0.998 | locus YOR184W, strain ser1, hits give low values 0.981 | locus YOR231W, strain MKK1, hits give low values 0.996 | locus YOR265W, strain rbl2, hits give low values 0.993 | locus YOR270C, strain vph1, hits give low values 0.949 | locus YOR290C, strain snf2, hits give low values 0.951 | locus YOR316C, strain cot1, hits give low values 1 | locus YPL051W, strain arl3, hits give low values 0.986 | locus YPL078C, strain atp4, hits give low values 0.976 | locus YPL106C, strain sse1, hits give low values 1.04 | locus YPL240C, strain hsp82, hits give low values 1.02 | locus YPL256C, strain CLN2, hits give low values 1.01 | locus YPR119W, strain clb2, hits give low values 0.997 | locus YPR141C, strain kar3, hits give low values 0.99 | locus YPR163C, strain tif3, hits give low values 0.99 | locus YPR167C, strain met16, hits give low values 0.995 | strain wtn01, hits give low values 0.987
